Rab9 promoter act – qHTS Assay for Rab9 Promoter Activators; Huh7 Rab9 promoter-luciferase reporter, luminescence, 24 h; Potency, µM (top dose mostly 9.22 µM), without a hit: at the highest dose activation, negative = inhibition, actives largely listed as activators; actives 2.8% (n = 320,000); AID 485297, 2010; further: % of control where 0% means no effect; nearly all actives have a fitted effect of over 60% in size
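Luminescence from Amplite-detected luciferase (10 minutes, ambient) reports Rab9 promoter activation. Before that, stable Rab9-luciferase Huh7 cells (1500/well, reduced-serum OP-MEM I plus 10% FBS) were exposed to compound for 24 hours at 37C.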
NPC1 prom act – qHTS Assay for NPC1 Promoter Activators; Huh7 NPC1 promoter luciferase reporter, 24 h; Potency, µM (titrated, usually from 9.22 µM), for inactives: at the highest dose activation, usual class: activators; actives 2.4% (n = 320,000); further: % of control where 0% means no effect; nearly all actives have a fitted effect of over 60% in size
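Luciferase expression driven by the NPC1 promoter was measured in stably transfected Huh7 cells after a 24 h compound incubation, using a luciferase reagent and a luminescence read.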
Luc counter – Counterscreen for Luciferase (Kinase-Glo TM) Inhibition; actives 0.28% (n = 200,000); Kinase-Glo luciferase, ATP luminescence, 8 min; Potency, µM (titrated, usually from 38.3 µM), inactives show at the highest dose activity change, negative = inhibition, actives largely listed as inhibitors; AID 1379, 2008; Luciferin 4-monooxygenase (Photuris pensylvanica), Q27757; further: on the % scale 0 is the no-effect control and ±100 the full control effect; nearly all actives have a fitted effect of over 60% in size
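Compounds were added to a substrate mix at pH 7.2 (50 mM imidazole, 10 uM ATP, within the enzyme's linear range), followed by Kinase-Glo detection reagent; luminescence was measured after 8 minutes at ambient temperature.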
FLuc counter – qHTS profiling assay for firefly luciferase inhibitor/activator using purifed enzyme and Km concentrations of substrates (counterscreen for miR-21 project); Luciferin 4-monooxygenase (Photinus pyralis), P08659; purified FLuc, Km substrates, luminescence inhibition; Potency, µM (highest dose often 57.5 µM), for the others: top-dose activity change, negative = inhibition, usual class: inhibitors; actives 6.9% (n = 360,000); AID 588342, 2011;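 further: plate controls were vehicle for no effect and reference inhibitor for full effect; nearly all actives have a fitted effect of over 55% in size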
Target sequence (P08659 whole entry, looked up): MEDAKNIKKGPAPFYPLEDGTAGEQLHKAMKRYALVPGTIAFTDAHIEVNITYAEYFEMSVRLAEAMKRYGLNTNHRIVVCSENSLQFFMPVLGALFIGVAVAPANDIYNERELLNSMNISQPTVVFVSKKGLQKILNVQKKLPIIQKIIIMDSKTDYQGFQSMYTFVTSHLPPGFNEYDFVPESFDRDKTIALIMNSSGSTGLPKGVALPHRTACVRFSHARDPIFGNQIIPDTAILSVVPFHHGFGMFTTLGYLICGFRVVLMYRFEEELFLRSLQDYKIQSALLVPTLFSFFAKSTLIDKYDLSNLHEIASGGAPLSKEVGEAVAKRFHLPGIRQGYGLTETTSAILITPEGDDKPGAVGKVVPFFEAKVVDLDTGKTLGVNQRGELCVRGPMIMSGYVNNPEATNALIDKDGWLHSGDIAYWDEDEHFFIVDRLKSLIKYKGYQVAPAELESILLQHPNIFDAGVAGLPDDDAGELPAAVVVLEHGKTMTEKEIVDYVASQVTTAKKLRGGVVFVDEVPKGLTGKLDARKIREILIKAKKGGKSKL
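Biochemical qHTS of compounds, final roughly 60 µM downward over six points, against 10 nM purified firefly luciferase using Km concentrations of substrates (10 uM D-luciferin, 10 uM ATP) in Tris acetate pH 7.5 buffer; luminescence output.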
SMN2 splice enh – qHTS Assay for Enhancers of SMN2 Splice Variant Expression; HEK293 SMN2-luciferase splicing reporter, luminescence, 30-36 h; Potency, µM (top dose mostly 46.1 µM), inactives show at the top dose activity change, positive = activation, hits mostly activators; actives 2.8% (n = 210,000); AID 1458, 2008; further: % of control where 0% means no effect; nearly all actives have a fitted effect of over 55% in size
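HEK293 cells carry an SMN2 […]–luciferase reporter in which exon 7 inclusion puts luciferase in frame. Cells were plated 10-12 h before compound addition, then incubated 30-36 h at 37C. ONE-Glo luminescence was read; sodium butyrate at 4.5 mM final served as control.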
ELG1 genotox – qHTS screen for small molecules that induce genotoxicity in human embryonic kidney (HEK293T) cells expressing luciferase-tagged ELG1; actives 1.3% (n = 330,000); Potency, µM (top dose mostly 46 µM), without a hit: at the highest dose activity change, positive = activation, hits mostly activators; AID 504466, 2011; HEK293T ELG1-luciferase reporter, luminescence, 16 h; further: % of control where 0% means no effect; nearly all actives have a fitted effect of over 60% in size
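Reporter readout depends on ELG1 protein level, which increases with genetic stress. After 16 hr compound exposure at 37 °C, luciferase activity was quantified using ONE-Glo.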
* hit, by the source's call; u = inconclusive; x = no result shown; [ ] = another dose, or the depositor's remark. A selection: hits, their analogues and other compounds. The true share with any hit is near 7.5%. The call rests on the fitted dose curve; in most records, active means well fitted curve in the direction sought with a large enough effect; inconclusive means small, poorly fitted or top-dose-only effect, or another doubt; inactive means no such curve, though single readings can be large; an effect the other way counts as inactive or inconclusive. Potency means the concentration at half of the fitted maximal effect.

SMILES	Rab9 promoter act	NPC1 prom act	Luc counter	FLuc counter	SMN2 splice enh	ELG1 genotox
COc1ccc(CCn2c(O)cc3nn(-c4nc5ccccc5s4)c(=O)c-3c2C)cc1	u	2.82µM*	x	9.53µM*	x	13.7%
COc1ccc(C(=O)Nc2ccccc2C(=O)O)cc1NC(=O)C(c1ccccc1)c1ccccc1	22.0%	19.7%	x	13.5µM*	x	3.7%
c1ccc(-c2noc(-c3cccnc3)n2)cc1	x	x	-15.5%	9.53µM*	u	x
Cc1csc(NC(=O)CSCC(=O)O)c1-c1nc2ccccc2s1	-0.1%	-4.3%	x	-5.5%	x	4.4%
COc1cc(-c2[o+]c3cc(O)cc(O)c3cc2O)cc(O)c1O	x	x	-1.5%[7.66 µM]	x	-3.6%[9.22 µM]	x
O=C(Nc1nc(-c2ccc(Cl)cc2)cs1)C1=COCCO1	16.4%	u	x	23.9µM*	x	6.9%
Fc1cc(Cl)c(OCc2noc(-c3ccsc3)n2)c(Cl)c1	3.16µM*	u	x	u	x	7.3%
Cc1cc(N/N=C/c2ccc3c(c2)OCO3)nc2ccccc12	2.51µM*	u	x	2.69µM*	x	13.8%
CC(C)(C)OC(=O)CN1C(=O)S/C(=C\c2ccc(-c3cccc(C(=O)O)c3)o2)C1=O	3.16µM*	u	x	15.1µM*	x	u
CCOC(=O)c1sc2ncn(/N=C/c3ccc(O)c(OC)c3)c(=O)c2c1C	-5.3%	-8.1%	1.5%	-10.9%	-2.9%	-1.0%
CCOC(=O)c1cnc(SCc2ccc(C(C)(C)C)cc2)nc1N	-4.2%	10.5%	-2.7%	-19.4%	-40.2%	10.1%
CCOC(=O)c1ccc(NC(=O)Nc2cccc(C)n2)cc1	5.3%	10.0%	-4.0%	0.6%	5.7%	u
COc1cc2[nH]c(C(=O)N3CCc4ccccc43)cc2c(OC)c1OC	u	23.9%	x	16.9µM*	x	u
CCOc1ccc(NC(=O)c2cnc(N3CCCCC3)c3ccccc23)cc1	x	x	x	10.7µM*	x	x
COc1ccccc1C(CNC(=O)c1oc2ccccc2c1C)N1CCCC1 (stereo not given)	-6.4%	1.0%	x	23.9µM*	x	-1.6%
O=C(Nc1nc2ccccc2[nH]1)c1ccccc1F	-22.4%	u	2µM*	0.19µM*	x	u
CSc1ccc(CCNC(=O)c2ccc3c(c2)nc2n3CCCCC2)cc1	x	x	x	23.9µM*	x	x
CCCC(=O)Nc1ccc(NC(=O)Cc2ccccc2)cn1	2.0%	1.5%	-2.1%	0.2%	-14.5%	-1.8%
CC(C)C[C@@H](CC(=O)N[C@@H](CCC(=O)O)CC(=O)O)NC(=O)[C@@H]1CNCC[C@H]1NC(=O)C[C@H](CCCN)NC(=O)C[C@H](CO)NC(=O)[C@@H]1CCCC[C@H]1N	x	x	-0.7%	x	11.0%	x
Cc1ccc(C(C)C)c(OCC#CCN2CCOCC2)c1	0.0%	-3.1%	x	2.0%	x	-1.8%
COc1ccc(/C=C2\SC(=S)N(Cc3cccnc3)C2=O)cc1C	1.2%	1.8%	1.7%	5.36µM*	-18.0%	4.4%
Cn1c2c(c(=O)[nH]c1=O)C(c1cccc(O)c1)C1=C(N2)c2ccccc2C1=O (stereo not given)	-18.9%	-11.1%	-23.5%	u	-74.4%	-2.0%
COc1ccc(C(=O)c2sc(Nc3ccccc3)nc2C)cc1	-4.4%	1.1%	x	u	x	-0.4%
CCCC[C@@H]1C[C@H]1C(NC(=O)c1ccco1)c1ccc(Cl)cc1 (stereo not given in full)	x	x	-3.8%	x	-34.4%	x
CCOC(=O)C1CCCN(c2nc3c(S(=O)(=O)c4ccc(CC)cc4)nnn3c3ccsc23)C1 (stereo not given)	x	x	x	-8.5%	x	x
SMILES	Rab9 promoter act	NPC1 prom act	Luc counter	FLuc counter	SMN2 splice enh	ELG1 genotox
O=C(NCc1ccccc1)Nc1cccn(Cc2ccccc2F)c1=O	4.0%	-0.3%	-3.8%	12µM*	-26.0%	4.1%
CC(=O)c1cccc(NC(=O)CCS(=O)(=O)c2ccc3c(c2)n(C)c(=O)c(=O)n3C)c1	x	x	x	1.9%	5.9%	x
COc1ccc(S(=O)(=O)N2CCOC2CNC(=O)C(=O)NCCN2CCOCC2)cc1 (stereo not given)	3.7%	-0.8%	x	2.9%	x	0.6%
O=S(=O)(c1ccccc1)N1CCN(c2nc3ccccc3s2)CC1	u	21.4%	2.5%	5.1%	-4.1%	u
CC(C)OC(=O)c1ccc2nc3ccccc3nc2c1	0.708µM*	2.82µM*	x	1.69µM*	x	u
Cc1ccc(Nc2nc(N)nc(CSc3nccn3C)n2)cc1	1.58µM*	2.51µM*	-1.8%	9.53µM*	12.6µM*	2.91µM*
CC1(C)Cc2ccccc2C(N/N=C/c2cccc(F)c2)=N1	-8.4%	-3.9%	3.9%	-14.2%	-20.6%	-2.0%
Cc1ccnc(NC(=O)c2cccc(S(=O)(=O)N3CCN(c4ccccc4)CC3)c2)c1	u	20.3%	x	1.9µM*	x	u
CCN(CC)C(=O)c1[nH]cnc1C(=O)N[C@H](C)c1ccccc1	-2.1%	-4.3%	x	7.4%	x	-1.7%
Cc1cc(Nc2cccc(C(=O)O)c2)n2nc(C)nc2n1	x	x	x	-4.7%	4.6%	x
O=C(N/N=C\c1cccnc1)c1ccccc1O	u	27.7%	x	7.57µM*	x	u
Cc1cnc(C(=O)OCC(=O)c2ccc[nH]2)cn1	0.0%	7.1%	x	1.3%	x	1.8%
S=C(Nc1ccccn1)Nc1ccccc1Cl	u	6.2%	0.5%	-22.5%	x	10.1%
Cc1c(CC(=O)N[C@@H](C)C(=O)O)c(=O)oc2cc3occ(-c4ccccc4)c3cc12	-2.3%	-0.7%	x	21.3µM*	x	-6.4%
O=C(CN1CCN(Cc2ccccc2Cl)CC1)N/N=C/c1cccs1	-2.4%	-0.1%	x	-0.8%	x	0.6%
COc1ccc(OC)c(C2Nc3nc4ccccc4n3C(C)=C2C(=O)Nc2ccc(C)cc2C)c1 (stereo not given)	-6.3%	-7.0%	-2.5%	5.8%	7.94µM*	1.3%
Cc1cc(NC(=O)c2ccccc2Cl)ccc1NC(=O)c1ccccc1Cl	17.0%	17.0%	x	12µM*	x	-0.8%
CS(=O)(=O)c1ccccc1C(=O)Nc1cccc(-c2nc3ccccc3o2)c1	-1.1%	-3.8%	x	10.7µM*	x	-5.6%
